A number with no mark means an inactive call. Results filed as inconclusive are left out. A call without a number means that no potency is given here. Activity calls are given as the source filed them. Calls follow the shape of the dose curve; as a rule, active = well fitted curve in the direction sought with a large enough effect; inconclusive = small, poorly fitted or top-dose-only effect, or another doubt; inactive = no such curve, though single readings can be large; an effect the other way counts as inactive or inconclusive.
Assays:
[1] = biological target: Glutathione peroxidase 1 (Homo sapiens) (UniProt P07203); assay: Primary qHTS Assay for Inhibitors of Recombinant Selenoprotein Glutathione Peroxidase 1 (GPX1) (AID 1845191); settings: recombinant GPX1, GR-coupled NADPH fluorescence, 15 min; series mostly up to 48.8 µM; also: nearly all actives have a fitted effect of over 65% in size
Method in brief: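 Recombinant GPX1 (10 nM final) was preincubated with compound for 30 min at room temperature, then reacted with 1 mM GSH, 0.5 mM CHP, 0.5 mM NADPH and 100 nM glutathione reductase; NADPH fluorescence (340/450 nm) was read at 0 and 15 min.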

[2] = biological target: Phospholipid hydroperoxide glutathione peroxidase GPX4 (Homo sapiens) (UniProt P36969); assay: Primary qHTS Assay for Inhibitors of Recombinant Selenoprotein Glutathione Peroxidase 4 (GPX4) (AID 1845192); settings: recombinant GPX4, GR-coupled NADPH fluorescence, 15 min; series mostly up to 50 µM; also: nearly all actives have a fitted effect of over 65% in size
Method in brief: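 GR-coupled readout: 100 nM GR, 1 mM GSH, 0.5 mM NADPH; NADPH fluorescence (ex 340/em 450 nm) read at t=0 and after 15 min RT. GPX4 200 nM, preincubated 30 min with compound; substrate 0.5 mM CHP.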

[3] = biological target: Luciferin 4-monooxygenase (Photinus pyralis) (UniProt P08659); assay: Primary firefly luciferase (FLuc) qHTS assay for identification of artifact compounds. (AID 1845220); settings: purified firefly luciferase, luminescence, 5 min; series mostly up to 54.1 µM; also: nearly all actives have a fitted effect of over 60% in size
Method in brief: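 In this counter-screen for luciferase artifacts, test compounds met substrate (10 uM each luciferin and ATP) before 10 nM enzyme started the reaction. Light output was measured 5 min later.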

[4] = Primary fluorescence-based thiol-reactive (MSTI) qHTS assay for identification of artifact compounds. (AID 1845221); settings: MSTI thiol-reactivity probe, 1 h; series mostly up to 53.8 µM; also: nearly all actives have a fitted effect of over 65% in size; also: potency is read from the fitted curve at half-maximal effect;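 as to activity change, negative = thiol reactive: thiol-reactive compounds lower the probe fluorescence signal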
Method in brief: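 qHTS titration of compound; 4 uM MSTI, PBS pH 7.4, 2% DMSO; 1 h RT, dark; fluorescence 525/598 nm; normalized to Acetyl-MSTI and MSTI; 4-parameter Hill fit.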

[5] = tested on: Nanoluciferase (engineered Oplophorus gracilirostris luciferase); assay: Primary Nanoluciferase (NLuc) qHTS assay for identification of artifact compounds. (AID 1845222); settings: NLuc-conditioned medium, Nano-Glo luminescence, 5 min; series mostly up to 54.1 µM;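 also: NLuc secreted into diluted conditioned medium of S16 cells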
Method in brief: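 Using secreted nanoluciferase in S16 culture medium (0.22 um filtered, 1:55 dilution), compounds were preincubated 15 min at RT. Signal was generated with Nano-Glo reagent (1:100) over 5 min.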

[6] = Primary redox qHTS assay for identification of artifact compounds. (AID 1845223); settings: Amplex Red/HRP redox cycling with DTT, fluorescence; series mostly up to 53.8 µM
Method in brief: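 Amplex Red (25 uM) and HRP (250 mU/mL) in HBSS, with compounds for 15 min, then 250 uM DTT for 30 min, room temperature, dark. Fluorescence 525/598 nm read; normalized to DMSO and 10 uM DA3003; Hill fit.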

Chain of Glutathione peroxidase 1 (Homo sapiens) (P07203 whole entry, looked up): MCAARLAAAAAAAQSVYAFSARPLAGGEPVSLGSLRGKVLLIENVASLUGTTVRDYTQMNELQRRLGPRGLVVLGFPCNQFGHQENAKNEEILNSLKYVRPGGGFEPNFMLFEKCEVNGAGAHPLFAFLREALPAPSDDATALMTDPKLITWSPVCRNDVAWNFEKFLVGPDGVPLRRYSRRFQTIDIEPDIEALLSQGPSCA
Chain of Phospholipid hydroperoxide glutathione peroxidase GPX4 (Homo sapiens) (P36969 whole entry, looked up): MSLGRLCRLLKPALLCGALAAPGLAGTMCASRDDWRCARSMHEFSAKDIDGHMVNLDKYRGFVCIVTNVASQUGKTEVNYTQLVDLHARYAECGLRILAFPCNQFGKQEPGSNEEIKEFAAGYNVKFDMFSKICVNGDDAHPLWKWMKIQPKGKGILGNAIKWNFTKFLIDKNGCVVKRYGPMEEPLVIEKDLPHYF

Row | Compound | Potency [1] | Potency [2] | Potency [3] | Potency [4] | Potency [5] | outcome [6] | outcome [1] | activity change, negative = inhibition [2] | activity change, negative = inhibition [3] | activity change, negative = thiol reactive [4] | activity, negative = inhibition [5] | redox activity (% of DA3003) [6]
1 | O=c1[nH]nc(OCCCc2ccc(Cl)cc2)c(NCc2cccnc2)c1Br | inactive | inactive | inactive | inactive | inactive | inactive |  |  |  |  |  | 
2 | CC1(C)CC(=O)c2c(C(F)(F)F)nn(-c3ccc(C(N)=O)c(NC4CCC(O)CC4)c3)c2C1 (stereo unspecified) | inactive | inactive | inactive | inactive | inactive | inactive |  |  |  |  |  | 
3 | CC(C)(O)CC(=O)NCCn1ccc2ncnc(Nc3ccc(Oc4cccc(C(F)(F)F)c4)c(Cl)c3)c21 | inactive | inactive | inactive | inactive | inactive | inactive |  |  |  |  |  | 
4 | Fc1ccc(CNc2ncnc3ccc(F)cc23)cc1 | inactive | inactive | inactive | inactive | inactive | inactive |  |  |  |  |  | 
5 | CN[C@@H](C)[C@H]1[C@H](O)C[C@@]2(C)[C@@H]3CC[C@H]4C(C)(C)[C@@H](NC)CC[C@@]45C[C@@]35CC[C@]12C |  |  |  |  |  |  | inactive [at 9.52 µM] | -4.33% [at 9.73 µM] | 1.81% [at 11.6 µM] | 7.61% [at 11.5 µM] | 3.6% [at 11.6 µM] | -0.744% [at 11.5 µM]
6 | Cc1ccccc1-n1c(Cn2nc(-c3cccc(O)c3)c3c(N)ncnc32)nc2cccc(C)c2c1=O | inactive | inactive | inactive | inactive | inactive | inactive |  |  |  |  |  | 
7 | NC1(C(=O)N[C@@H](CCO)c2ccc(Cl)cc2)CCN(c2ncnc3[nH]ccc23)CC1 | inactive | inactive | inactive | inactive | inactive | inactive |  |  |  |  |  | 
8 | Cc1cnc(CNC(=O)c2c(=O)c3ccc(N4CCCN(C)CC4)nc3n3c2sc2ccccc23)cn1 |  |  |  |  |  |  | inactive [at 9.52 µM] | -0.552% [at 9.73 µM] | 3.83% [at 11.6 µM] | 18.4% [at 11.5 µM] | 4.41% [at 11.6 µM] | -5.5% [at 11.5 µM]
9 | COC(=O)N1CCN(Cc2cccc(NC(=O)Nc3ccc(C)nc3)c2F)CC1 | inactive | inactive | inactive | inactive | inactive | inactive |  |  |  |  |  | 
10 | C=CC(=O)Nc1cccc(Sc2nc(Nc3ccc(N4CCN(C)CC4)cc3)ncc2Cl)c1 | inactive | inactive | inactive | 3.36 µM (active) | inactive | inactive |  |  |  |  |  | 
11 | CC(C)CNc1ccnc(NCc2csc(-c3ccccc3)n2)n1 | inactive | inactive | inactive | inactive | inactive | inactive |  |  |  |  |  | 
12 | CNc1nc(Nc2ccc(C(=O)N3CCOCC3)cc2OC)ncc1Cl | inactive | inactive | inactive | inactive | inactive | inactive |  |  |  |  |  | 
13 | Cc1cccc2c1CC[C@H](CN1CCC(c3c(Cl)cccc3Cl)CC1)C[C@@H]2O | inactive | inactive | inactive | inactive | inactive | inactive |  |  |  |  |  | 
14 | CC(C)(OCc1nn(Cc2ccccc2)c2ccccc12)C(=O)O | inactive | inactive | inactive | inactive | inactive | inactive |  |  |  |  |  | 
15 | O=C(CO)N1CCC(c2[nH]nc(-c3ccc(Cl)cc3)c2-c2ccncn2)CC1 | inactive | inactive | inactive | inactive | inactive | inactive |  |  |  |  |  | 
16 | Clc1ccc(C2(c3ccc(-c4cn[nH]c4)cc3)CCNCC2)cc1 | inactive | inactive | inactive | inactive | inactive | inactive |  |  |  |  |  | 
17 | NC(=O)c1ccc(N(C(N)=O)c2c(F)cccc2F)nc1-c1ccc(F)cc1F | inactive | inactive | inactive | inactive | inactive | inactive |  |  |  |  |  | 
18 | O=C(Nc1cccc(C(F)(F)F)c1)Nc1cc(S(=O)(=O)NC2CC2)ccc1-c1ccsc1 | inactive | inactive | inactive | inactive | inactive | inactive |  |  |  |  |  | 
19 | Cc1c(C(=O)Nc2ccc(N3C[C@@H](C)O[C@@H](C)C3)nc2)cccc1-c1ccc(OC(F)(F)F)cc1 | inactive | inactive | inactive | inactive | inactive | inactive |  |  |  |  |  | 
20 | c1ccc(-c2oc3ncnc(NC[C@@H]4CCCO4)c3c2-c2ccccc2)cc1 | inactive | inactive | inactive | inactive | inactive | inactive |  |  |  |  |  | 
21 | CCC(=O)N1CCN(c2ccc(-n3c(=O)ccc4cnc5ccc(-c6cnc7ccccc7c6)cc5c43)cc2C(F)(F)F)CC1 | inactive | inactive |  |  |  |  |  |  | 2.1% [at 11.6 µM] | -11% [at 11.5 µM] | 4.43% [at 11.6 µM] | -10.4% [at 11.5 µM]

Reference: PubChem BioAssay (NCATS)
